From PubChem BioAssay (EPA / NIEHS) come the findings set out here.

Results filed as inconclusive are left out. Activity calls are given as the source filed them. The calls were made as follows: active = hit-call score of the fitted dose curve at least 0.9, where 1 is the maximum; inconclusive = response in the unintended direction; inactive = score below 0.9.

Sequence of human CYP4F12, CYP4F12 (gene 66002) (Q9HCS2 whole entry, looked up): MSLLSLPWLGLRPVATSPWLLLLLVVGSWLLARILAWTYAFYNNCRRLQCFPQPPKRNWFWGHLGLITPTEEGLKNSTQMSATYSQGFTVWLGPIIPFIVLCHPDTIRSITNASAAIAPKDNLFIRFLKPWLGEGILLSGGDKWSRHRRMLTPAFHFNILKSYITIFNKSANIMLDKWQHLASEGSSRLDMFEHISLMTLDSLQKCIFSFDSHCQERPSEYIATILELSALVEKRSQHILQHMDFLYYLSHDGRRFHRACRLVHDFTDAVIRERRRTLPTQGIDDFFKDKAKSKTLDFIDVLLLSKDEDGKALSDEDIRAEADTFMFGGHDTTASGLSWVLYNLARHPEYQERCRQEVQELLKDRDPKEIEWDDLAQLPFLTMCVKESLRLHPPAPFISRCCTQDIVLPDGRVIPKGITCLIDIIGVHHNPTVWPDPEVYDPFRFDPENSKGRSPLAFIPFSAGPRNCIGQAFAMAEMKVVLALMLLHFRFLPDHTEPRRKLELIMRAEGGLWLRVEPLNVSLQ

The assay has as its target human CYP4F12, CYP4F12 (gene 66002) (UniProt Q9HCS2). Put plainly: NVS_ADME_hCYP4F12: NovaScreen (NVS) CYP450-related Enzyme Activity (ADME) Assay for human CYP4F12 (AID 2283111). Put shortly: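 Recombinant enzyme with a fluorescent substrate, signal read at 0.5 h post-dose; activity loss analysed relative to acetonitrile. Compounds first run in duplicate at 10 uM, with follow-up concentration-response testing of actives.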
Turning to `CCCCCCCC(=O)O`, the AC50 (as a rule, the concentration at which the activity in the assay is half-maximal) was 4610 nM (active).

As for `Cc1occc1C(=O)Nc1ccc(C(=O)N2CCC(F)(F)/C(=C\C(=O)N3CCC(N4CCCCC4)CC3)c3ccccc32)cc1`, the AC50 is 1240 nM (active).

Regarding `CN(C)C(=O)NC1(c2ccccc2)CCN(CC[C@@]2(c3ccc(F)c(F)c3)CN(C(=O)c3ccccc3)CCO2)CC1`, the result was inactive.

`O=C=NCCCCCCN=C=O`: the AC50 is 884 nM (active).

`CCN(CC)CCNc1ccc(CNC=O)c2sc3ccc(OC)cc3c(=O)c12`: the AC50 is 1410 nM (active).

As for `CC(C)CCCCCCc1ccc(O)cc1`, the outcome was inactive.

Regarding `CNC(=O)[C@H]1O[C@@H](n2cnc3c(NCc4cc(Cl)ccc4OCc4cc(C)no4)ncnc32)[C@H](O)[C@@H]1N`, the outcome was inactive.

With `CC[C@H](C)C(=O)O[C@H]1C[C@@H](C)C=C2C=C[C@H](C)[C@H](CC[C@@H]3C[C@@H](O)CC(=O)O3)[C@H]21`, the result was inactive.

For `COc1cccc([C@H](O)C2CCN(CCc3ccc(F)cc3)CC2)c1OC`, the AC50 is 441 nM (active).

On to `CN1CCC[C@H]1c1cccnc1`, for which the outcome was inactive.

`CCc1ccc(O)c(C(C)(C)C)c1`: the compound was called inactive.

As for `Cc1ccccc1Cl`, the AC50 was 7950 nM (active).

Consider `Cc1nc(-c2ccc3c(c2)CCN(CCC2CCC(NC(=O)/C=C/c4ccc(F)cc4)CC2)CC3)no1` (stereo not drawn), for which the compound was classed as inactive.

`Nc1nc(Cl)nc2c1ncn2[C@H]1C[C@H](O)[C@@H](CO)O1`: the call was inactive.

With `O=C1NC(=O)C(c2ccccc2)(c2ccccc2)N1`, the call was inactive.

For the compound `CC(C)NCC(O)c1ccc(O)c(O)c1` (stereo not drawn), the AC50 is 2130 nM (active).

`CCOC(N)=O`: the compound was called inactive.

Take `COC(=O)CCC(=O)OC`: the compound was classed as inactive.
